Shown are actives, neighbours in structure and some others; about 19% of the full set was active somewhere.
HT1080 IDH1KD tx = HT-1080 IDH1 knockdown cell toxicity (counter line) | HT-1080 IDH1 knockdown viability, ATP luminescence, 48 h | Potency, µM (titrated, usually from 46.1 µM), usual class: cytotoxic | 360,000 compounds, 2% hits | AID 686971
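After a 2 h attachment period, IDH1KD HT-1080 cells took pin-transferred compound for 48 h at 37 °C; ATP-based luminescence after 10 min room-temperature reagent incubation reported viability.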
TDP1 cell CPT = growth inhibition of DT40 Tdp1-/-;hTDP1 cells with camptothecin (screen for TDP1 inhibitors); 420,000 compounds, 12% hits; chicken DT40 Tdp1-/-;hTDP1 cells + 20 nM CPT, ATP luminescence, 48 h; Potency, µM (titrated, usually from 46.2 µM), usual class: inhibitors; further: nearly all actives have a fitted effect of over 55% in size
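Chicken DT40 Tdp1-/- cells complemented with human TDP1, 400 cells/well, exposed to compounds plus 20 nM camptothecin for at least 48 h at 37 C; viability read as ATP content by CellTiter-Glo luminescence.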
DT40 TDP1 no CPT = qHTS for Inhibitors of human tyrosyl-DNA phosphodiesterase 1 (TDP1): qHTS in cells in absence of CPT. DT40 Tdp1-/- hTDP1 cells, no CPT, ATP luminescence, 48 h. Potency, µM (top dose mostly 46.2 µM), usual class: inhibitors. 420,000 compounds, 15% hits; further: nearly all actives have a fitted effect of over 55% in size
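Compound effects on proliferation are scored in DT40 Tdp1-/-;hTDP1 cells in the absence of CPT. ATP levels (CellTiter-Glo luminescence) are recorded after a ≥48 hr, 37 °C incubation.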
IL-1B inflam inh = blocks inflammasome-driven IL-1 beta release; THP-1 LPS/ATP IL-1B secretion, AlphaLISA, 16 h; stronger effect = lower value; activity change, % at 57.5 µM; 360,000 compounds, 4.7% hits; in the data active means activity change below about -50%; inconclusive means mostly about -30% to -49%
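THP-1 cells pretreated 1 hr with compounds (up to 57.5 uM final), then stimulated with LPS (250 ng/mL final) plus ATP (1.25 mM final); secreted IL-1B measured by AlphaLISA after 16 hr, decreased signal indicating inhibition.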
HT1080NT lethal = kills 2HG-producing HT-1080-NT fibrosarcoma cells; HT-1080-NT fibrosarcoma viability, CellTiter-Glo ATP luminescence, 48 h; Potency, µM (highest dose often 46.1 µM), actives largely listed as cytotoxic; 360,000 compounds, 1.6% hits; AID 686970;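 further: NT is the 2HG producing partner of a matched IDH1 knockdown line; nearly all actives have a fitted effect of over 55% in size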
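HT-1080-NT fibrosarcoma cells (2HG-overproducing), 750 cells/well in RPMI with 5% FBS, dosed after 2 h and incubated 48 h at 37C. CellTiter-Glo luminescence normalized to DMSO and no-cell wells; concentration-response curves fitted and classed.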
Large screens that a line does not name were inactive. Unless noted, the call rests on the fitted dose curve; in most records, active means well fitted curve in the direction sought with a large enough effect; inconclusive means small, poorly fitted or top-dose-only effect, or another doubt; inactive means no such curve, though single readings can be large; an effect the other way counts as inactive or inconclusive.

CC(=O)c1cccc(NC(=O)C2Cc3c(-c4cccc(C(N)=O)c4)ccnc3O2)c1 (stereo unspecified)	TDP1 cell CPT 16µM, DT40 TDP1 no CPT 16µM, HT1080NT lethal inconclusive
CN1C(C(=O)Nc2ccc(F)cc2F)=CC(c2cccs2)=NS1(=O)=O	DT40 TDP1 no CPT inconclusive
c1csc(-c2nn3c(C4CCCCC4)nnc3s2)c1	TDP1 cell CPT inconclusive, DT40 TDP1 no CPT inconclusive, IL-1B inflam inh inconclusive
CC1(C)OC(c2ccccc2)=C/C(=C/C=Nc2ccccc2)O1	TDP1 cell CPT 23µM, DT40 TDP1 no CPT inconclusive
CC(C)(C)c1ccc(NC(=O)COC(=O)C2(C)CC2(Cl)Cl)cc1 (stereo unspecified)	TDP1 cell CPT inconclusive, DT40 TDP1 no CPT 23µM
O=C(CNS(=O)(=O)c1ccc(Br)cc1)Nc1ccc2c(c1)OCCO2	none
O=CN1CCCN(C(=O)c2cc(NC(=O)c3ccccc3)cc3ncn(C4CCCC4)c23)CC1	none (no result: HT1080 IDH1KD tx, IL-1B inflam inh, HT1080NT lethal)
CC(C)(C)n1nnnc1C(c1cccc(C#N)c1)N1CCCCCC1 (stereo unspecified)	TDP1 cell CPT inconclusive, DT40 TDP1 no CPT 16.4µM
CCOc1ccc(-c2nnc(N3CCOCC3)c3ccccc23)cc1	TDP1 cell CPT inconclusive
Oc1ccc(Cl)c(CN2CCN(c3ncc(Cc4ccccc4)cn3)CC2)c1	HT1080 IDH1KD tx inconclusive, TDP1 cell CPT inconclusive, DT40 TDP1 no CPT 18µM, HT1080NT lethal inconclusive
CC(=O)c1cccc(NC(=O)C2Cc3c(-c4cccc(C(C)=O)c4)ccnc3O2)c1 (stereo unspecified)	TDP1 cell CPT 16µM, DT40 TDP1 no CPT 15µM
COc1cc(Cl)c(C)cc1NC(=O)Cn1c2ncccc2c(=O)n1-c1ccccc1	TDP1 cell CPT inconclusive (no result: HT1080 IDH1KD tx, IL-1B inflam inh, HT1080NT lethal)
CCSc1nnc(NC(=O)c2cc(OC)c(OC)c(OC)c2)s1	DT40 TDP1 no CPT inconclusive
COC(=O)/C=C/C(=O)Nc1cccnc1	TDP1 cell CPT 16.4µM, DT40 TDP1 no CPT inconclusive
CCCNC(=O)C1(C)CCCN(Cc2ccc(Oc3ccccc3)cc2)C1 (stereo unspecified)	HT1080 IDH1KD tx inconclusive, TDP1 cell CPT 21µM, DT40 TDP1 no CPT 18µM
COc1ccc(C(=O)Nc2ccc(NC(=O)c3cccs3)cc2)cc1OC	TDP1 cell CPT inconclusive, DT40 TDP1 no CPT 18.4µM (no result: HT1080 IDH1KD tx, IL-1B inflam inh, HT1080NT lethal)
CCO[C@@H]1OC(C(=O)NCc2ccccc2)=C[C@H](c2csc3ccccc23)[C@H]1CCCO	TDP1 cell CPT inconclusive, DT40 TDP1 no CPT inconclusive, IL-1B inflam inh inconclusive, HT1080NT lethal inconclusive
CCCCC1=CC2=CC(=O)C(C)(OC(=O)CC)C(=O)C2=CN1Cc1ccccc1 (stereo unspecified)	TDP1 cell CPT 13µM, DT40 TDP1 no CPT 18µM
Cc1cnc(C(=O)OCC(=O)Nc2ccc(C)c(S(=O)(=O)N3CCOCC3)c2)cn1	none
O=C(CN1CCN(C(=O)C2CCCO2)CC1)Nc1ccc(Cl)cc1 (stereo unspecified)	none
NC(=O)COC(=O)c1ccc2noc(-c3ccccc3)c2c1	none
CCOc1ccc(NC(=O)CSc2nnc(CNC(=O)c3ccco3)o2)cc1	none
COC(=O)/C=C/C(=O)Nc1ccc(O)c(Cl)c1	TDP1 cell CPT inconclusive, DT40 TDP1 no CPT inconclusive, IL-1B inflam inh -98.9
C=COc1ccc(N2C(=O)c3ccccc3OC2C)cc1 (stereo unspecified)	TDP1 cell CPT inconclusive, DT40 TDP1 no CPT 21µM
O=C(NCCc1ccc(Cl)cc1)c1cnccn1	none
COc1ccc(NC(=O)CN(C)C(=O)c2cc(CN3C(=O)c4ccccc4C3=O)ccc2OC)cc1	none
COC(=O)[C@@]12C[C@@H](CC(=O)NCCc3ccccc3OC)C(=O)N(Cc3cccc4ccccc34)C1=CCC(C)(C)C2	TDP1 cell CPT inconclusive, DT40 TDP1 no CPT inconclusive, HT1080NT lethal inconclusive
Cc1n[nH]c(C)c1N1C(=O)c2cccc3c(N4CCCCCC4)ccc(c23)C1=O	TDP1 cell CPT inconclusive, DT40 TDP1 no CPT 23.1µM
CCC(Cn1nnc2ccccc2c1=O)NC(=O)Nc1ccccc1Cl (stereo unspecified)	DT40 TDP1 no CPT inconclusive (no result: HT1080 IDH1KD tx, IL-1B inflam inh, HT1080NT lethal)
O=C(NC1CCN(S(=O)(=O)c2ccccc2F)CC1)c1cccnc1	none
CC[C@]1(c2ccccc2)C(=O)N(C(=O)OC)N1C(=O)OC	TDP1 cell CPT 21µM, DT40 TDP1 no CPT 16µM, IL-1B inflam inh -81
CCCOc1ccc(NC(=O)CC2C(=O)N(CC)C(=S)N2Cc2cccs2)cc1 (stereo unspecified)	HT1080 IDH1KD tx 20µM, TDP1 cell CPT inconclusive, DT40 TDP1 no CPT inconclusive, HT1080NT lethal inconclusive
Cc1ccc(N=C2C(=O)Nc3ccc(Br)cc32)cc1	HT1080 IDH1KD tx inconclusive, TDP1 cell CPT 18.4µM, DT40 TDP1 no CPT 11.6µM, HT1080NT lethal inconclusive
O=C(CNC(=O)N1CC(=O)Nc2ccccc21)NCc1cccc(Cl)c1	none
